{"source": "ChEMBL document CHEMBL3988442", "about": "“University of Dundee, Small-Polar-MMV Screening Library” (2021)", "test_system": "Leishmania donovani", "assay": "Leishmania intramacrophage assay", "format": "functional, organism-based", "set-up": "scale not given: in the data most compounds retested in dose-response had high values", "note": "Hit rate of the full screen: of about 69,000 compounds, about 1,000 (1.4%) showed an effect of 50% or more. This excerpt belongs to a sample that is enriched for strong results."}
{"smiles": "CCn1c(C)cc(C(=O)NCc2cccc(S(=O)(=O)NC)c2)c1C", "values": [{"measurement": "Percent Effect", "setting": "30.3 µM, […]", "result": -2.214, "unit": "%"}]}
{"smiles": "C[C@@H]1CN(CCC(=O)N(C)Cc2ccccc2)C[C@@]1(O)C1CCC1", "values": [{"measurement": "Percent Effect", "setting": "30.3 µM, […]", "result": 54.72, "unit": "%"}]}
{"smiles": "CN(Cc1ccccc1)C(=O)CCN1CCC2(CC1)[C@H](O)C[C@@H]2O", "values": [{"measurement": "Percent Effect", "setting": "30.3 µM, […]", "result": 16.81, "unit": "%"}]}
{"smiles": "C[C@@H]1CN(CCC(=O)N(C)Cc2ccccc2)CC[C@@]1(O)C1CCC1", "values": [{"measurement": "Percent Effect", "setting": "30.3 µM, […]", "result": -42.91, "unit": "%"}]}
{"smiles": "CC(C)Nc1cccc(CC2CCN(C)C2)n1.O=CO", "note": "(stereo not given)", "values": [{"measurement": "Percent Effect", "setting": "30.3 µM, […]", "result": 8.612, "unit": "%"}]}
{"smiles": "Cc1noc(C)c1CC(=O)NCC(C(C)C)N1CCOCC1", "note": "(stereo not given)", "values": [{"measurement": "Percent Effect", "setting": "30.3 µM, […]", "result": 13.16, "unit": "%"}]}
{"smiles": "CS(=O)(=O)N1C[C@@H]2CC[C@H](C1)N(C(=O)CCc1ccsc1)C2", "values": [{"measurement": "Percent Effect", "setting": "30.3 µM, […]", "result": 42.41, "unit": "%"}]}
{"smiles": "COc1ccc(-n2ncc3c2NC(=O)CSC3C(C)C)cc1", "note": "(stereo not given)", "values": [{"measurement": "Percent Effect", "setting": "30.3 µM, […]", "result": 23.81, "unit": "%"}]}
{"smiles": "CC(C)C1SCC(=O)Nc2c1cnn2-c1ccc(F)cc1", "note": "(stereo not given)", "values": [{"measurement": "Percent Effect", "setting": "30.3 µM, […]", "result": -10.63, "unit": "%"}]}
{"smiles": "CC(C)C1SCC(=O)Nc2c1cnn2-c1ccc(Cl)cc1", "note": "(stereo not given)", "values": [{"measurement": "Percent Effect", "setting": "30.3 µM, […]", "result": 63.84, "unit": "%"}]}
{"smiles": "Cc1cc(C)c(CNC(=O)N2CCCN(C(=O)C(C)C)CC2)c(C)c1", "values": [{"measurement": "Percent Effect", "setting": "30.3 µM, […]", "result": -55.36, "unit": "%"}]}
{"smiles": "COc1cc(NC2CCS(=O)(=O)C2)ncn1", "note": "(stereo not given)", "values": [{"measurement": "Percent Effect", "setting": "30.3 µM, […]", "result": -35.33, "unit": "%"}]}
{"smiles": "CC(C)(C)NC(=O)c1cccc(CN2CCS(=O)(=O)CC2)c1", "values": [{"measurement": "Percent Effect", "setting": "30.3 µM, […]", "result": 61.43, "unit": "%"}]}
{"smiles": "Cc1nn(C)c(C)c1NC(=O)c1cccc(CN2CCS(=O)(=O)CC2)c1", "values": [{"measurement": "Percent Effect", "setting": "30.3 µM, […]", "result": 17.24, "unit": "%"}]}
{"smiles": "O=C(NCC1CCC1)c1cccc(CN2CCS(=O)(=O)CC2)c1", "values": [{"measurement": "Percent Effect", "setting": "30.3 µM, […]", "result": 14.97, "unit": "%"}]}
{"smiles": "CN1CCO[C@@H]2CN(S(=O)(=O)c3ccccc3)C[C@@H]2C1.O=C(O)C(F)(F)F", "values": [{"measurement": "Percent Effect", "setting": "30.3 µM, […]", "result": 29.49, "unit": "%"}]}
{"smiles": "OCC1CCCN1c1cc(NCCNc2cccnn2)ncn1", "note": "(stereo not given)", "values": [{"measurement": "Percent Effect", "setting": "30.3 µM, […]", "result": 20.93, "unit": "%"}]}
{"smiles": "OCC1CCCN1c1cc(NCCNc2ccccn2)ncn1", "note": "(stereo not given)", "values": [{"measurement": "Percent Effect", "setting": "30 µM, 30.03 µM", "result": 16.04, "unit": "%"}]}
{"smiles": "OCC1CCCN1c1cc(NCc2ccccn2)ncn1", "note": "(stereo not given)", "values": [{"measurement": "Percent Effect", "setting": "30.3 µM, […]", "result": 50.11, "unit": "%"}]}
{"smiles": "OCC1CCCN1c1cc(NCCc2ccsc2)ncn1", "note": "(stereo not given)", "values": [{"measurement": "Percent Effect", "setting": "30.3 µM, […]", "result": -26.43, "unit": "%"}]}
{"smiles": "OCC1CCCN1c1cc(NCCc2nccs2)ncn1", "note": "(stereo not given)", "values": [{"measurement": "Percent Effect", "setting": "30.3 µM, […]", "result": 55.11, "unit": "%"}]}
{"smiles": "OCC1CCCN1c1cc(NCCc2ccccn2)ncn1", "note": "(stereo not given)", "values": [{"measurement": "Percent Effect", "setting": "30.3 µM, […]", "result": 47.66, "unit": "%"}]}
{"smiles": "NC(=O)[C@@H]1CCCN1C(=O)c1csc(-c2ccc(C(F)(F)F)cc2)n1", "values": [{"measurement": "Percent Effect", "setting": "30.3 µM, […]", "result": 24.55, "unit": "%"}]}
{"smiles": "CNC(=O)c1cc(OC)c(OC)cc1N(C)S(C)(=O)=O", "values": [{"measurement": "Percent Effect", "setting": "30.3 µM, […]", "result": -11.85, "unit": "%"}]}
{"smiles": "COc1ccc(CCCC(=O)NCc2c(C)noc2C)cc1F", "values": [{"measurement": "Percent Effect", "setting": "30.3 µM, […]", "result": 0.2518, "unit": "%"}]}
{"smiles": "Cc1cc(C)cc(C(=O)NCc2ncnn2C)c1", "values": [{"measurement": "Percent Effect", "setting": "30.3 µM, […]", "result": -3.252, "unit": "%"}]}
{"smiles": "COC(=O)CCNC(=O)c1nnn(-c2ccc(F)cc2)c1C1CC1", "values": [{"measurement": "Percent Effect", "setting": "30.3 µM, […]", "result": 23.19, "unit": "%"}]}
{"smiles": "COc1cccc(CNCc2ccccc2Cl)c1O", "values": [{"measurement": "Percent Effect", "setting": "30.3 µM, […]", "result": 11.74, "unit": "%"}]}
{"smiles": "COc1cccc(CNCc2ccc(F)c(Cl)c2)c1O", "values": [{"measurement": "Percent Effect", "setting": "30.3 µM, […]", "result": 3.534, "unit": "%"}]}
{"smiles": "COc1cccc(CNCc2ccc(F)cc2Cl)c1O", "values": [{"measurement": "Percent Effect", "setting": "30.3 µM, […]", "result": 50.12, "unit": "%"}]}
{"smiles": "COCCCC(=O)N(C)c1ccc(F)c(Cl)c1", "values": [{"measurement": "Percent Effect", "setting": "30.3 µM, […]", "result": 10.71, "unit": "%"}]}
{"smiles": "O=c1oc(-c2ccc(F)cc2)nn1CN1CCCCC1", "values": [{"measurement": "Percent Effect", "setting": "30 µM", "result": 11.98, "unit": "%"}]}
{"smiles": "COCCNC(=O)c1sc(Nc2ccc(Cl)cn2)nc1C", "values": [{"measurement": "Percent Effect", "setting": "30 µM, 30.03 µM", "result": -6.179, "unit": "%"}]}
{"smiles": "COCC1CN(c2ccc(C)nn2)Cc2cnn(C)c21.O=C(O)C(F)(F)F.O=C(O)C(F)(F)F", "note": "(stereo not given)", "values": [{"measurement": "Percent Effect", "setting": "30.3 µM, […]", "result": 1.62, "unit": "%"}]}
{"smiles": "CCc1nc2c(N3CCC4(CC3)CNC(=O)C4)ncnc2o1", "values": [{"measurement": "Percent Effect", "setting": "30.3 µM, […]", "result": 11.46, "unit": "%"}]}
{"smiles": "CCc1nc2c(N3CCC4(CC3)CC(=O)N(CC(C)C)C4)ncnc2o1", "values": [{"measurement": "Percent Effect", "setting": "30.3 µM, […]", "result": 71.44, "unit": "%"}]}
{"smiles": "CCc1nc2c(N3CCC4(CC3)CC(=O)N(CC)C4)ncnc2o1", "values": [{"measurement": "Percent Effect", "setting": "30.3 µM, […]", "result": 0.202, "unit": "%"}]}
{"smiles": "CCOCC(=O)N1CCOCC2(CCN(c3ncccn3)C2)C1.O=C(O)C(F)(F)F", "note": "(stereo not given)", "values": [{"measurement": "Percent Effect", "setting": "30.3 µM, […]", "result": -3.02, "unit": "%"}]}
{"smiles": "OCCC1CN(C2CCC2)CCN1C1CCCC1", "note": "(stereo not given)", "values": [{"measurement": "Percent Effect", "setting": "30 µM, 30.03 µM", "result": 24.92, "unit": "%"}]}
{"smiles": "Clc1ccccc1CCN1CCN(c2ccc3nncn3n2)CC1", "values": [{"measurement": "Percent Effect", "setting": "30 µM", "result": 7.685, "unit": "%"}]}
{"smiles": "O=C(CN1CCCC(c2ccn[nH]2)C1)N1CCCc2ccccc21", "note": "(stereo not given)", "values": [{"measurement": "Percent Effect", "setting": "30.3 µM, […]", "result": -7.148, "unit": "%"}]}
{"smiles": "Cc1cc(C2CCCN(CC(=O)Nc3nc4c(s3)CCC4)C2)n[nH]1", "note": "(stereo not given)", "values": [{"measurement": "Percent Effect", "setting": "30.3 µM, […]", "result": 34.8, "unit": "%"}]}
{"smiles": "O=C(CN1CCCC(c2ccn[nH]2)C1)Nc1nc2c(s1)CCC2", "note": "(stereo not given)", "values": [{"measurement": "Percent Effect", "setting": "30.3 µM, […]", "result": 51.08, "unit": "%"}]}
{"smiles": "O=C(CN1CCCC(c2ccn[nH]2)C1)Nc1nncs1", "note": "(stereo not given)", "values": [{"measurement": "Percent Effect", "setting": "30.3 µM, […]", "result": 11.72, "unit": "%"}]}
{"smiles": "O=C(CN1CCCC(c2ccn[nH]2)C1)Nc1nc2c(s1)CCCC2", "note": "(stereo not given)", "values": [{"measurement": "Percent Effect", "setting": "30.3 µM, […]", "result": 57.39, "unit": "%"}]}
{"smiles": "Cc1nnc(NC(=O)CN2CCCC(c3ccn[nH]3)C2)s1", "note": "(stereo not given)", "values": [{"measurement": "Percent Effect", "setting": "30.3 µM, […]", "result": -18.19, "unit": "%"}]}
{"smiles": "CN(C)CCN1C(=O)CC[C@@H]2[C@H]1CCN2C(=O)c1ccc(C#N)cc1.O=C(O)C(F)(F)F", "values": [{"measurement": "Percent Effect", "setting": "30.3 µM, […]", "result": 2.551, "unit": "%"}]}
{"smiles": "Cc1ccc(CN(CCCn2ccnc2)Cc2c[nH]cn2)s1.O=C(O)CC(O)(CC(=O)O)C(=O)O", "values": [{"measurement": "Percent Effect", "setting": "30 µM, 30.03 µM", "result": 29.23, "unit": "%"}]}
{"smiles": "CCc1ccc(CN(CCCn2ccnc2)Cc2ccc(C)s2)o1.O=C(O)CC(O)(CC(=O)O)C(=O)O", "values": [{"measurement": "Percent Effect", "setting": "30 µM, 30.03 µM", "result": 12.85, "unit": "%"}]}
{"smiles": "CC(NC(=O)N(C)Cc1ccsc1)c1ccc2c(c1)OCO2", "note": "(stereo not given)", "values": [{"measurement": "Percent Effect", "setting": "30 µM, 30.03 µM", "result": 29.16, "unit": "%"}]}
